mHTT-CaM PPI inh = mHTT-calmodulin interaction abrogation; AlphaScreen His-mHTT/GST-CaM binding, luminescence; hit rate 3.6% among 190,000; AID 1671202; P42858; inhibition, % at 15 µM
Pf apPOL inh = Pf-apPOL DNA polymerase inhibition | Recombinant Pf-apPOL, molecular beacon fluorescence, 1.5 h | inhibition, % at 10 µM | hit rate 0.25% among 210,000 | AID 1794808
Of the large screens only hits and unclear results are named; the others gave an inactive call; ! = a repeat was not active. This excerpt belongs to a sample that is enriched for hits. Cut-off read from the data, not from the text of the source: active = inhibition above about 50%; inactive = the rest.

Clc1cccc(-c2nnc3n2N=C(c2ccccc2)CS3)c1	none
Cc1cccc(NC(=O)CN2CCC3(CC2)N=C(c2ccc(F)cc2)C(=O)N3)c1	none
Cc1cccc(NC(=O)NC2CCN(c3ccc(C)c(C)c3)C2=O)c1 (stereo not given)	none
COc1ccccc1C1CC(c2ccc(C)cc2)Nc2nc(N)nn21 (stereo not given)	none
CCN(CC)Cc1c(O)ccc2c1OC(=Cc1ccc(Br)cc1)C2=O	mHTT-CaM PPI inh 58
N#CC1=C(N)OC(C2CC2)=C(n2cnc([N+](=O)[O-])n2)C1c1ccccc1 (stereo not given)	none
CNc1cc(-n2nc(C)cc2-c2ccccc2)ncn1	none
COC(=O)c1ccc(C(=O)OC)c(NC(=O)N2CC3CCCN3c3ccccc32)c1 (stereo not given)	mHTT-CaM PPI inh 58
COc1ccccc1NC(=O)Nc1nnc(-c2cccc([N+](=O)[O-])c2)s1	none
O=C(CN1C(=O)/C(=C/c2ccc(Cl)cc2)Sc2ccccc21)NCCN1CCCCCC1	none
CN(C)/C(=C1/c2cc([N+](=O)[O-])ccc2-c2c1cc([N+](=O)[O-])cc2[N+](=O)[O-])N1CCOCC1	mHTT-CaM PPI inh 57
O=C(c1ccccc1C(F)(F)F)N1CCc2nc(-c3ccc(Cl)cc3)ncc2C1	none
O=S(=O)(c1cc(Cl)ccc1Cl)n1nnc2ccccc21	mHTT-CaM PPI inh 57
Cc1cc(C2C(C#N)=C(N)N(c3ccccc3)C3=C2C(=O)CC(C)(C)C3)c(C)s1 (stereo not given)	none
COc1ccc(-c2nc3cccnc3n2C2CCN(C(=O)NC(C)C)C2)cc1 (stereo not given)	none
O=C(CN1C(=O)C2C3C=CC(CC3)C2C1=O)N1CCN(c2ccccn2)CC1 (stereo not given)	none
COc1ccc(C(=O)Nc2c3c(nn2-c2cccc(Cl)c2)CSC3)cc1OC	mHTT-CaM PPI inh 57
COc1ccc(-c2ccc([C@H]3[C@@H]4C=CCC[C@@]4(C)C(=O)N3Cc3ccccc3)c(F)c2)cc1	none
COc1ccc(CN2COc3ccc4c(c3C2)OC(=Cc2cccc(OC)c2OC)C4=O)cc1OC	none
CC(C)c1noc(-c2cccnc2N2CCCN(Cc3ccccc3Cl)CC2)n1	mHTT-CaM PPI inh 61
Cc1ccccc1CC(=O)N1CCc2cn(C)c3cccc(c23)C1	none
C[C@@H](c1ccccc1)N1C[C@@H](COCc2ccccc2)Oc2cc(N3CC[C@H](O)C3)ccc2S1(=O)=O	mHTT-CaM PPI inh 55
CN(C)CC(O)COc1ccc(C(C)(C)CC(C)(C)C)cc1 (stereo not given)	mHTT-CaM PPI inh 99
CCCN1C(=O)/C(=C\c2nc3ccccc3c(=O)n2-c2ccccc2[N+](=O)[O-])c2ccccc21	none
N#CC1=C(N)OC2=C(CC/C2=C\c2ccccc2)C1c1ccccc1 (stereo not given)	mHTT-CaM PPI inh 90
COC(=O)CNC(=O)N1CCCC1c1cccc(F)c1 (stereo not given)	none
O=C(c1ccco1)N1CCN(CC(=O)N2CCCc3c2c(=O)oc2ccc(O)cc32)CC1	none
CC(=O)NCCc1csc(C2CCCN(C(=O)c3ccccc3C)C2)n1 (stereo not given)	none
COc1ccccc1NC(=O)NC1(C(F)(F)F)Oc2ccccc2O1	none
CC(C)CCNC(=O)C1CCN(c2cncnc2N(C)C)CC1	none
CCC1CN(C(=O)Nc2ccc(OC)cc2)c2ccccc2O1 (stereo not given)	none
CCN(CC)S(=O)(=O)N1CCCC(C(=O)NCCC2=CCCCC2)C1 (stereo not given)	none
CC(CCc1ccccc1)NC(=O)CC(C(=O)N1CCc2ccccc21)n1ccnc1 (stereo not given)	none
Cc1cccc(-n2ccnc2SCC(=O)Nc2ccc(Cl)c(Cl)c2)c1C	mHTT-CaM PPI inh 95
CCN(CC)c1ccc(N=C2C=CC(=O)c3ccccc32)c(C)c1	none (no result: mHTT-CaM PPI inh)
CC(=O)N(c1ccc2oc3c(c2c1)CCCC3)S(=O)(=O)c1ccc(Cl)cc1	none
COc1cc(/C=C2/C(=O)N(c3ccc(C)c(Cl)c3)N=C2C)ccc1O	mHTT-CaM PPI inh 52.0
O=[N+]([O-])c1ccc(C2Nc3c(O)ccc(Br)c3C3C=CCC32)cc1 (stereo not given)	mHTT-CaM PPI inh 100
CCc1ccc(/C=C(\C#N)c2nc3ccccc3[nH]2)cc1	none
COc1ccc(C(=O)Nc2cccc(NC(=O)c3ccccc3)c2)cc1Br	none
N#CC1=C(N)Oc2c(oc(CO)cc2=O)C1c1cccc(F)c1 (stereo not given)	none
COc1cc(C(c2cc3c(cc2O)OCO3)N2CCOCC2)cc(OC)c1OC (stereo not given)	none (no result: Pf apPOL inh)
C(=Cc1ccccc1)CN1CCN(c2c3c(nc4ncnn24)CCCC3)CC1	mHTT-CaM PPI inh 73
CCOc1ccc2c(C)c(-c3ccc(OC)cc3)c(=O)oc2c1	none
O=C(/C=C/c1ccco1)c1cccs1	mHTT-CaM PPI inh 79
CCOc1cc(CNc2ccccc2SC)ccc1O	none
COc1ccc(C2(CNC(=O)c3ccccc3[N+](=O)[O-])CCCC2)cc1OC	mHTT-CaM PPI inh 100
CC(C)C1C(=O)N(Cc2cn(CCC3OCCCO3)nn2)CCS(=O)(=O)N1Cc1ccc(-c2ccc(Cl)cc2)cc1 (stereo not given)	none
Cc1ccc(C(C)(c2ccc(N)cc2)c2ccc(N)cc2)cc1	mHTT-CaM PPI inh 68
O=c1cc(N2CCOCC2)[nH]n1-c1ccc([N+](=O)[O-])cc1	none
C[C@@H]1CC=C[C@H]2[C@H]1C(=O)N(Cc1ccccc1)[C@H]2c1ccc(C(F)(F)F)cc1	mHTT-CaM PPI inh 91.0
Nc1ccc(-c2nc3ccc(C(=O)c4ccc5nc(-c6ccc(N)cc6)[nH]c5c4)cc3[nH]2)cc1	none
CC(C)C(=O)NC(c1ccccc1Cl)c1ccc2cccnc2c1O (stereo not given)	mHTT-CaM PPI inh 100.0
COc1cccc(CN2CCc3nc(Nc4ccc(F)cc4)ncc3C2)c1OC	mHTT-CaM PPI inh 100
O=C1C=C2c3ccccc3CC3(CCCC3)N2C1=O	mHTT-CaM PPI inh 84.0
COc1ccccc1C(=O)Nc1ccc(F)c(F)c1	none
Cc1cc(C)cc(NC(=O)Cn2[nH]c3c(cnc4ccc(F)cc43)c2=O)c1	none
O=C(Cn1c(C(F)(F)F)nc2ccccc21)NCc1ccco1	none
CN(CC(=O)NCc1ccc(Cl)cc1)S(=O)(=O)c1ccc2[nH]c3c(c2c1)CCCC3	mHTT-CaM PPI inh 58.0
COc1cc(C=C2SC(=S)N(c3cccc(O)c3)C2=O)ccc1O	mHTT-CaM PPI inh 81
COc1ccc(NC(=O)N2CCc3nc[nH]c3C2)c(OC)c1	Pf apPOL inh 73
Cc1ccc(-n2ccnc(NC(=O)c3cccc(F)c3)c2=O)cc1C	none
CN(CCCNC(=O)C1CCN(c2ccncc2)CC1)c1ccccc1	none
CCOc1ccccc1NC(=O)c1ccccc1Cl	none
CCCCN(C)CCCNC(=O)CN1C(=O)/C(=C/c2cccc(Cl)c2)Sc2ccccc21	mHTT-CaM PPI inh 98.0
O=C(c1ccc(Cl)cc1)N(c1ccc(Cl)cc1)C1C=CS(=O)(=O)C1 (stereo not given)	none
O=C(NCc1ccc(F)cc1)NCC1(c2ccccc2)CCOCC1	none
CCCCC[C@@H](C)N1C[C@H](COCc2ccccc2)Oc2cc(N3CC[C@@H](O)C3)ccc2S1(=O)=O	mHTT-CaM PPI inh 57.5
N#Cc1c(N2CCc3ccccc3C2)ncc2c(=O)c3ccccc3[nH]c12	none
COc1ccc2nc(NC3=NC(c4ccccc4)CC(=O)N3)nc(C)c2c1 (stereo not given)	mHTT-CaM PPI inh 54, Pf apPOL inh 60
CCNC(=O)N1CC=C(C(=O)Nc2ccccc2)CC1	none
O=C(CSc1cn(Cc2ccc(Cl)cc2)c2ccccc12)N1CCOCC1	mHTT-CaM PPI inh 72
COc1ccc(-c2csc(Nc3cccc(C(=O)O)c3)n2)cc1	none
Cc1ccc(C2=NC3(CCN(C)CC3)NC(c3ccccc3O)C2)cc1 (stereo not given)	none
O=C(Nc1nc2c(s1)CN(S(=O)(=O)C=Cc1ccccc1)CC2)c1cnccn1	mHTT-CaM PPI inh 71.0
